Laboratory results from PubChem BioAssay.
Activity calls are given as the source filed them.

What was measured:
[1] = tested on: PRMT1 (protein arginine N-methyltransferase 1); test: small molecules binding arginine methyltransferase PRMT1 – biochemical, small-molecule microarray, 635 nm fluorescence, primary screen (AID 1088); details: higher = more signal;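 further: binding of Prmt1 protein to compounds spotted on small-molecule microarray slides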
[2] = growth effects on S. cerevisiae YJM789 – YJM789 clinical isolate, OD600, 24 h, basal, primary screen (AID 1089); details: higher = more signal, called active from +8 up or from −8 down;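 further: growth of clinical yeast isolate S. cerevisiae YJM 789 seeded 1000 cells per well; test concentration not given here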
[3] = S. pombe growth modifiers, basal conditions – strain 972, OD600, 24 h, no modulator, primary screen (AID 1090);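 further: basal condition with compound alone and no growth modifier present; test concentration not given here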; details: S. pombe 972 growth, higher = more signal, called active from +8 up or from −8 down
[4] = budding yeast growth modifiers under rapamycin – strain BY4716, OD600, 96 h, primary screen (AID 1091); further: test concentration not given here; details: S. cerevisiae BY4716 + rapamycin, higher = more signal, called active from +8 up or from −8 down
[5] = molecular target: Torsin-1A-interacting protein 2 (Homo sapiens) (UniProt Q8NFQ8); test: small molecules binding lysate-expressed LULL1 – cell lysate, human LULL1 lysate, 635/667 nm fluorescence, primary screen (AID 1092); details: small-molecule microarray, hLULL1 lysate binding, 635 nm fluorescence; higher = more signal;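 further: probe is lysate of COS7 cells overexpressing human LULL1; score merges per-feature 667 nm fluorescence with signal-to-noise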
[6] = optical density change of DRC41 E. coli – strain DRC41, OD650, 24 h, E. coli filamentation project, primary screen (AID 1093);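 further: MC1000 strain lacking acrAB efflux and sulA so SOS filamentation is blocked; test concentration not given here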; details: E. coli DRC41 growth, higher = more signal, called active from +8 up or from −8 down
[7] = probe aLefty2 binding to arrayed compounds – biochemical, biotinylated probe, 635/667 nm fluorescence, primary screen (AID 1094); details: small-molecule microarray, higher = more signal;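 further: score merges spot fluorescence near 667 nm with spot signal-to-noise ratio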
[8] = tested on: Noggin (protein binding on small-molecule microarray); test: small molecules binding Noggin protein – biochemical, 635/667 nm fluorescence, primary screen (AID 1095); details: 635 nm fluorescence, higher = more signal;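 further: score merges 667 nm feature fluorescence with signal to noise over triplicate slides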
[9] = molecular target: Neurogenic locus notch homolog protein 3 (Homo sapiens) (UniProt Q9UM47); test: small molecules binding NOTCH3 protein – biochemical, 635/667 nm fluorescence, primary screen (AID 1096); details: small-molecule microarray, 635 nm fluorescence, higher = more signal
[10] = probe aEGFR binding to arrayed compounds – biochemical, biotinylated probe, 635/667 nm fluorescence, primary screen (AID 1097); details: small-molecule microarray, higher = more signal;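 further: probe is a biotinylated anti-EGFR antibody binding compounds printed on slides; score combines fluorescence near 667 nm and signal to noise of each spot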

Chain of Neurogenic locus notch homolog protein 3 (Homo sapiens) (Q9UM47 whole entry, looked up): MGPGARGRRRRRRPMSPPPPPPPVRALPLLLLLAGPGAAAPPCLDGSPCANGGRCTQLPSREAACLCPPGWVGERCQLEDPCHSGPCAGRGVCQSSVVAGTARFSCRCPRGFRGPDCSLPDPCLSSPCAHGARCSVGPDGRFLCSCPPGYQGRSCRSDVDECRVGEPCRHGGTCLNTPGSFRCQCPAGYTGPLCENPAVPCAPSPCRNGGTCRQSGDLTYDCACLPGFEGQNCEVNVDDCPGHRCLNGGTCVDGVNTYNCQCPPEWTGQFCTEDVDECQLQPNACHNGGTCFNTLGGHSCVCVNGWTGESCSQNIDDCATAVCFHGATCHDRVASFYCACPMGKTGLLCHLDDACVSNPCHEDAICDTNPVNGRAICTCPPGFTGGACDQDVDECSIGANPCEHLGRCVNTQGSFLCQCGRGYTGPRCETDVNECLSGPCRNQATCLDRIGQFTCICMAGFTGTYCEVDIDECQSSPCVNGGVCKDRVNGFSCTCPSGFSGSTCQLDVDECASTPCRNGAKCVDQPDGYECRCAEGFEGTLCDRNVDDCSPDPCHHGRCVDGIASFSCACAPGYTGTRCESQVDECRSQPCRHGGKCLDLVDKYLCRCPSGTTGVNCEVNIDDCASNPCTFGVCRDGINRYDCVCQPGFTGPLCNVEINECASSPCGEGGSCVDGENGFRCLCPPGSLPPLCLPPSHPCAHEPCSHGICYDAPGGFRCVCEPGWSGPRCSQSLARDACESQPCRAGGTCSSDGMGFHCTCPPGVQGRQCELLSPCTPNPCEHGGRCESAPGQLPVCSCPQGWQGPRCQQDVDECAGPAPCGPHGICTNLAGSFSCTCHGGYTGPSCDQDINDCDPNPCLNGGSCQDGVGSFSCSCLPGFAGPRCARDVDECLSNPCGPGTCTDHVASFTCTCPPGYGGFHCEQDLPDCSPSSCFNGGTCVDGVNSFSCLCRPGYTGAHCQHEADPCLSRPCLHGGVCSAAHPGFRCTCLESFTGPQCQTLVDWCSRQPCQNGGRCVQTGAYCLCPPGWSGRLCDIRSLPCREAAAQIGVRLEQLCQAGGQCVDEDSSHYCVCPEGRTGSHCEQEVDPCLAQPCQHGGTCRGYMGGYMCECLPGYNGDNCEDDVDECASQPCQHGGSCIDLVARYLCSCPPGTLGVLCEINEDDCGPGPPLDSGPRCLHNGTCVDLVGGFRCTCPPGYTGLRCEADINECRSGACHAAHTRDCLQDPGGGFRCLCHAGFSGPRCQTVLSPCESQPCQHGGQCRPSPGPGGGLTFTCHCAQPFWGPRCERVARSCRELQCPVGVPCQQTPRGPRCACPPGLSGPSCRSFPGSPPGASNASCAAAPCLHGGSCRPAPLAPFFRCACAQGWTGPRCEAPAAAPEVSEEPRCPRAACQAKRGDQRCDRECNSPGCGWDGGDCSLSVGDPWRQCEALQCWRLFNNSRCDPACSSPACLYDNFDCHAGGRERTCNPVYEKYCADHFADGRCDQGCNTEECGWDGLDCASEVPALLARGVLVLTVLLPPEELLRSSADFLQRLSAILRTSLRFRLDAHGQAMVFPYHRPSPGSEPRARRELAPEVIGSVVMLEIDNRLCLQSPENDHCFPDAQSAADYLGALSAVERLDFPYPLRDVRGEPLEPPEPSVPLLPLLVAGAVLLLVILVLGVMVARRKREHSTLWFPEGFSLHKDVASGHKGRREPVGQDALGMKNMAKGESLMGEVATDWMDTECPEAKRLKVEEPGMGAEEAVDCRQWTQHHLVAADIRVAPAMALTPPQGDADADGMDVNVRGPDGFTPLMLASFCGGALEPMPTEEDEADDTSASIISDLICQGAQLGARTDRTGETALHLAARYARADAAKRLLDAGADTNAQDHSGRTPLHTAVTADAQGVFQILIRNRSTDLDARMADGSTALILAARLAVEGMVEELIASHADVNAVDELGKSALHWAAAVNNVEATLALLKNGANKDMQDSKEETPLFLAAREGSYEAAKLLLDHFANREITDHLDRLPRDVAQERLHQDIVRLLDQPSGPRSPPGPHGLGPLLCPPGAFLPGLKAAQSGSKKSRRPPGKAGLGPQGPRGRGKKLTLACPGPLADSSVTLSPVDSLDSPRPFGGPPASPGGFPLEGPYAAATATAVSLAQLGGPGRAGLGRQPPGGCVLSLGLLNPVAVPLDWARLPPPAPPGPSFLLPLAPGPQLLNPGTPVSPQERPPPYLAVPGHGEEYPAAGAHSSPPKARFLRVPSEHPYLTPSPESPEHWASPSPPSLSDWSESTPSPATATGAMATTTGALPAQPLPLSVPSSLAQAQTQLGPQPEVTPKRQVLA
Chain of Torsin-1A-interacting protein 2 (Homo sapiens) (Q8NFQ8 whole entry, looked up): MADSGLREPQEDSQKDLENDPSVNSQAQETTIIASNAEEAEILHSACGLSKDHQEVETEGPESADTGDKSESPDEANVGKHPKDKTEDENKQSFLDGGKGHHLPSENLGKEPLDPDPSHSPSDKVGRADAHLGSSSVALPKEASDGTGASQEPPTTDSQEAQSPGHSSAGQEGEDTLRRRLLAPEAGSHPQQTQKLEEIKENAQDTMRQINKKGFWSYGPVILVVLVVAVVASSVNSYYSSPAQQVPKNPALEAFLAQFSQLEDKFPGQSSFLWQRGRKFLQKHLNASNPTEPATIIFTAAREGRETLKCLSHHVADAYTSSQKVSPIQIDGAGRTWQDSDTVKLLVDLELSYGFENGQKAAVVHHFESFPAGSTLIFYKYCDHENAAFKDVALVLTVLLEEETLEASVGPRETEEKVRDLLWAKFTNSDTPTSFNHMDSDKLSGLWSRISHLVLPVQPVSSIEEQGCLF

| Structure (SMILES) | composite z-score [1] | z-score [2] | z-score [3] | z-score [4] | composite z-score [5] | z-score [6] | composite z-score [7] | composite z-score [8] | composite z-score [9] | composite z-score [10] |
| --- | --- | --- | --- | --- | --- | --- | --- | --- | --- | --- |
| CCC(CC)C(O)C1C=CC2C(=O)NC(=O)C2N1Nc1ccccn1 (stereo not given) | -0.26 | 0.188 (inactive) | 1.22 (inactive) | 0.315 (inactive) | 1.35 | -0.691 (inactive) | 0.0744 | -0.441 | -0.412 | 0.148 |
| O=C(c1ccccc1)N1C(=O)[C@]2(COC(c3ccc(OCCCO)cc3)=N2)Cc2ccccc21 | 1.53 | -1.84 (inactive) | 0.901 (inactive) | 4.51 (inactive) | 3.17 | -0.178 (inactive) | 0.133 | 0.722 | 1.15 | -0.0989 |
| CCCCN1CC=CC23O[C@@H]4C=CCCOC(=O)C4[C@H]2C(=O)N(CCCCCCO)[C@@H]3C1=O (stereo not given in full) | 1.31 | -0.0739 (inactive) | -0.576 (inactive) | 0.2 (inactive) | 1.74 | -0.444 (inactive) | -0.462 | -0.235 | 0.294 | -0.227 |
| C=CCOC(=O)[C@@H]1[C@H]2C(=O)O[C@H](c3ccccc3)[C@H](c3ccccc3)N2[C@H](c2ccc(OCCOC(=O)[C@H]3C[C@H]4C(=O)N5CCC[C@H]5C(=O)N4[C@H]3c3ccc(O)cc3)cc2)[C@@]12C(=O)Nc1ccc(I)cc12 | 1.54 | 0.825 (inactive) | 0.267 (inactive) | 3.14 (inactive) | 1.95 | 0.553 (inactive) | -0.203 | 1.46 | 1.07 | -0.119 |
| CCCC[C@@H]1C[C@H]1[C@@H](NC(=O)c1ccccc1)c1ccc(C(=O)OC)cc1 | -0.406 | -1.24 (inactive) | -11.2 (active) | -2.61 (inactive) | 0.0062 | -1.13 (inactive) | 0.285 | 0.894 | -0.544 | -0.224 |
| CCOC(=O)C[C@H]1[C@H](OC(=O)c2ccc(-c3ccccc3)cc2)[C@@H](NC(=O)Cc2ccc(OC)cc2)c2cc(OCCCO)ccc2N1C(=O)c1ccccc1 | -0.15 | 0.359 (inactive) | 0.822 (inactive) | 0.72 (inactive) | 0.905 | -0.69 (inactive) | 0.044 | 0.763 | 0.238 | -0.122 |
| C=CCN1C(=O)[C@]2(O[C@H](CCn3cc([C@H](O)c4ccccc4)nn3)[C@@H]([Si](C)(C)c3ccc(OC)cc3)[C@@H]2C)c2ccccc21 | 0.267 | -1.25 (inactive) | 0.0123 (inactive) | -0.198 (inactive) | 0.41 | -0.68 (inactive) | -0.113 | -0.308 | 0.183 | -0.145 |
| CC(C)N1C(=O)C[C@@](C(=O)NCC(F)(F)F)(c2ccc([N+](=O)[O-])cc2)[C@H]1c1ccc(CO)cc1 | 1.55 | -0.804 (inactive) | -1.63 (inactive) | -1.63 (inactive) | 3.32 | -0.29 (inactive) | -0.195 | 0.493 | 0.356 | -0.0987 |
| [N-]=[N+]=NCc1ccccc1[C@@H]1OC(c2ccc(OCCCO)cc2)=N[C@]1(Cc1ccccc1)C(N)=O | 1.48 | -0.368 (inactive) | -2.27 (inactive) | -0.784 (inactive) | 3.36 | 0.455 (inactive) | 0.227 | 0.683 | 1.06 | 0.154 |
| O=C(OCc1ccccc1)C1=CCC2c3[nH]c4ccccc4c3C(=O)C1N2S(=O)(=O)c1ccccc1[N+](=O)[O-] (stereo not given) | 1.52 | 0.802 (inactive) | 1.1 (inactive) | 7.14 (inactive) | 3.57 | -0.639 (inactive) | 0.0673 | 0.614 | 1.03 | -0.112 |
| COC(=O)c1c(CC[C@@H](CO)NC(=O)NCCn2cc(C3(O)CCCC3)nn2)oc(C(C)=O)c1C(=O)OC | 0.463 | -0.539 (inactive) | -0.263 (inactive) | -0.0147 (inactive) | 3.24 | -0.918 (inactive) | -0.23 | 0.0587 | -0.33 | -0.0778 |
| Cc1ccc(N2C(=O)c3ccccc3[C@@H](C(=O)NC3CC3)[C@@H]2c2ccc(CO)cc2)nc1 | -1.57 | -1.31 (inactive) | -0.916 (inactive) | -0.486 (inactive) | 2.35 | 0.387 (inactive) | 0.297 | -0.912 | -1.44 | -0.281 |
| COc1ccc([Si](C)(C)[C@H]2[C@H](CCO)O[C@@]3(C(=O)N(Cc4ccc(N(C=O)c5ccccc5)cc4)c4ccccc43)[C@@H]2C)cc1 | 0.258 | 1.09 (inactive) | 0.302 (inactive) | 25.2 (active) | 1.12 | 0.759 (inactive) | -0.107 | 0.0352 | 0.033 | -0.162 |
| CC1CC/C=C\[C@H]2OC34C=CCN(Cc5ccccc5)C(=O)[C@H]3N(CCCO)C(=O)[C@@H]4C2C(=O)O1 (stereo not given in full) | 0.398 | -1.7 (inactive) | -1.25 (inactive) | -0.807 (inactive) | 1.97 | 0.56 (inactive) | -0.254 | -1.12 | -0.106 | -0.283 |
| COC(=O)C(CC#Cc1ccc2c(c1)[C@]1(C(=O)N2)[C@H](c2ccc(OCCO)cc2)N2[C@H](c3ccccc3)[C@H](c3ccccc3)OC(=O)[C@H]2[C@@H]1C(=O)N1CCc2cc(OC)c(OC)cc2C1)C(=O)OC | 1.57 | 2.12 (inactive) | 1.74 (inactive) | 5.14 (inactive) | 3.34 | 0.49 (inactive) | 0.365 | -1.11 | 1.07 | 0.169 |
| CC(=O)n1cc(C(O)C2C=CC3C(=O)N(c4ccccc4)C(=O)C3N2Nc2ccc([N+](=O)[O-])cc2)c2ccccc21 (stereo not given) | 1.45 | -0.701 (inactive) | 0.451 (inactive) | 2.05 (inactive) | 3.28 | -0.567 (inactive) | 0.534 | -0.386 | 1.06 | -0.0355 |
| CN(C)C(=O)[C@]1(Cc2ccccc2N=[N+]=[N-])N=C(c2ccc(OCCCO)cc2)O[C@@H]1c1ccccc1N=[N+]=[N-] | 1.55 | -2.43 (inactive) | -2.73 (inactive) | 4.05 (inactive) | 3.2 | 0.799 (inactive) | 0.191 | 0.923 | 1.07 | -0.0111 |
| CC(C)NC(=O)[C@@]1(C)c2ccccc2C(=O)N(Cc2cc(C(F)(F)F)cc(C(F)(F)F)c2)[C@H]1c1ccc(CO)cc1 | 1.4 | 0.49 (inactive) | 0.155 (inactive) | -0.0902 (inactive) | 3 | -0.0192 (inactive) | -0.239 | -0.729 | -0.301 | -0.295 |
| COCCOC(=O)N1C(=O)[C@@]2(c3cc(C#CCNC(N)=O)ccc31)[C@H](C(=O)Nc1nc3ccccc3s1)[C@H]1C(=O)O[C@H](c3ccccc3)[C@H](c3ccccc3)N1[C@@H]2c1ccc(OCCO)cc1 | 1.55 | 1.18 (inactive) | 0.409 (inactive) | 2.79 (inactive) | 1.61 | -0.333 (inactive) | 0.711 | 0.88 | 1.06 | -0.0354 |
| NC(=O)NCC#Cc1ccc2c(c1)[C@]1(C(=O)N2)[C@H](c2ccccc2OCCO)N2[C@H](c3ccccc3)[C@H](c3ccccc3)OC(=O)[C@H]2[C@@H]1C(=O)Nc1nc2ccccc2s1 | 1.24 | 1.99 (inactive) | 1.61 (inactive) | 3.78 (inactive) | 2.49 | 1.15 (inactive) | -0.0416 | 0.288 | 0.773 | -0.178 |
| COCCOC(=O)N1C(=O)[C@@]2(c3cc(C#CC4(O)CCCCCC4)ccc31)[C@H](c1ccccc1OCCO)N1[C@H](c3ccccc3)[C@H](c3ccccc3)OC(=O)[C@H]1[C@@H]2C(=O)N1CCN(c2ncccn2)CC1 | 1.55 | 2.46 (inactive) | 1.5 (inactive) | 6.01 (inactive) | 2.73 | 1.02 (inactive) | 0.028 | 0.574 | 0.959 | 0.219 |
| C[N+](C)(C)CCCC[C@@H]1NC(=O)[C@H]2C[C@@H](C(=O)NCCCCCCNC(=O)CS)[C@@H](c3cccc(OCCO)c3)N2C1=O | -0.452 | -0.173 (inactive) | 0.532 (inactive) | -0.0564 (inactive) | 2.01 | 0.154 (inactive) | -0.0766 | -0.33 | -0.837 | -0.268 |
